PubChem BioAssay (NCATS)
Records with an inconclusive call do not appear. Entries that show only a call come without a potency. Unmarked numbers belong to inactive results. Activity calls are given as the source filed them. Unless noted, the call rests on the fitted dose curve; in most records, active means well fitted curve in the direction sought with a large enough effect; inconclusive means small, poorly fitted or top-dose-only effect, or another doubt; inactive means no such curve, though single readings can be large; an effect the other way counts as inactive or inconclusive.

Key:
[1] = target: Calcium and integrin-binding protein 1 (Homo sapiens) (UniProt Q99828); assay: Primary qHTS for Identification of Calcium Integrin Binding Protein 1 (CIB1) Competitor (AID 1508620);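 further: GST tagged CIB1 binding a fluorescein labelled alphaIIb integrin peptide tracer; top concentration of the series differs between compounds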
Summary of the method: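 Fluorescence polarization competition: GST-tagged CIB1 (1 uM final) preincubated with compound 15 min at room temperature, then FITC-labelled alphaIIb peptide (100 nM final) added. After 15 min at room temperature, polarization read at Ex 480/Em 540.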

[2] = tested on: KB-3-1; assay: Cytotoxic Profiling of Annotated Libraries Using Quantitative High-Throughput Screening (AID 1296008); conditions: Five cell lines viability, CellTiter-Glo ATP luminescence, 48-72 h; max response: hits give low values; further: nearly all actives have a fitted effect of over 60% in size; further: potency means the concentration at half of the fitted maximal effect
Summary of the method: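 Cells exposed to compounds for 48 or 72 hr at 37 degrees Celsius. Viability read as ATP-coupled luminescence with CellTiter-Glo after 10 min at room temperature.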

[3] = tested on: HACAT; assay: qHTS assay to identify novel small-molecules to repurpose for Merkel cell carcinoma treatment (AID 1296009); conditions: MCC and control cell lines, CellTiter-Glo viability, 72 h; at 44.8 µM (top of the series) unless noted; further: nearly all actives have a fitted effect of over 60% in size
Summary of the method: (§1)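 Cells were incubated with compound for 72 hr at 37 degree celsius before CellTiter-Glo addition. Luminescence was normalized with no-cell wells as full cytotoxicity and DMSO as baseline.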

[4] = tested on: CAOV3; assay: Primary qHTS to identify gynecologic anti-cancer compounds using libraries of approved drugs and bioactive compounds (AID 1345084); conditions: Gynecologic cancer cell panel viability, ATPlite luminescence, 48 h; series mostly up to 57.5 µM; further: nearly all actives have a fitted effect of over 55% in size; further: potency means the concentration at half of the fitted maximal effect
Summary of the method: (§2)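 Measured: luminescence after ATPlite addition (15 min, RT). Exposure: 48 h, 37 C, 5% CO2.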

[5] = tested on: HeLa; assay: as above; conditions: Gynecologic cancer cell panel viability, ATPlite luminescence, 48 h; series mostly up to 57.5 µM
Summary of the method: as §2

[6] = tested on: JEG-3; assay: as above; conditions: Gynecologic cancer cell panel viability, ATPlite luminescence, 48 h; series mostly up to 57.5 µM
Summary of the method: as §2

[7] = tested on: SKOV3; assay: as above; conditions: Gynecologic cancer cell panel viability, ATPlite luminescence, 48 h; series mostly up to 57.5 µM
Summary of the method: as §2

[8] = P-glycoprotein substrates identified in KB-8-5-11 adenocarcinoma cell line, qHTS therapeutic library screen (AID 1346987); further: nearly all actives have a fitted effect of over 65% in size
Summary of the method: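 KB-8-5-11: colchicine-selected sub-line of KB-3-1 over-expressing P-gp; assay medium lacked colchicine. 72 h drug exposure at 37 degree C, CellTiter-Glo.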

[9] = Primary redox qHTS assay for identification of artifact compounds. (AID 1845223)
Summary of the method: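 Amplex Red (25 uM) and HRP (250 mU/mL) in HBSS, with compounds for 15 min, then 250 uM DTT for 30 min, room temperature, dark. Fluorescence 525/598 nm read; normalized to DMSO and 10 uM DA3003; Hill fit.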

[10] = tested on: CRL-7250; assay: qHTS assay to identify novel small-molecules to repurpose for Merkel cell carcinoma treatment (AID 1296009); conditions: MCC and control cell lines, CellTiter-Glo viability, 72 h; series mostly up to 92 µM; further: nearly all actives have a fitted effect of over 60% in size
Summary of the method: as §1

[11] = tested on: Zika virus NS2B-NS3 protease (unlinked complex); assay: Primary screen GU Rhodamine qHTS for Zika virus inhibitors: Unlinked NS2B-NS3 protease assay (AID 1347159); further: nearly all actives have a fitted effect of over 60% in size; further: potency means the concentration at half of the fitted maximal effect
Summary of the method: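 Noncovalent NS2B hydrophilic domain/NS3 protease complex (25 nM final) in 10 mM Tris-HCl pH 8.0, 0.01% Tween 20, preincubated 15 min with compounds (up to 114 microM), then 1.5 microM Rhodamine110 substrate. Fluorescence change over 15 min fitted to 4-parameter Hill.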

[12] = target: Cytochrome P450 2D6 (Homo sapiens) (UniProt P10635); assay: Cytochrome P450 family 2 subfamily D member 6 (CYP2D6) small molecule antagonists: luciferase biochemical (cell-free) qHTS assay (AID 1645840; active means well fitted curve in the direction sought with a large enough effect in the repeat runs; an effect the other way counts as inactive or inconclusive; further: nearly all actives have a fitted effect of over 55% in size)
Summary of the method: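 P450-Glo luminescent screen: recombinant CYP2D6 enzyme–proluciferin substrate mix preincubated with compound 10 min at room temperature, then NADPH regeneration added for 1 h at room temperature. Detection reagent added for 20 min; luciferin light read as relative luminescence units.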

[13] = P-glycoprotein substrates identified in KB-3-1 adenocarcinoma cell line, qHTS therapeutic library screen (AID 1346986); further: nearly all actives have a fitted effect of over 60% in size
Summary of the method: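 Compounds were tested in dose-response against KB-3-1 and KB-8-5-11 cells at 37 degree C for 72 h, and viability was measured by luminescence. AC50 values came from curve fitting with class-based activity calls.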

Sequence of Calcium and integrin-binding protein 1 (Homo sapiens) (Q99828 whole entry, looked up): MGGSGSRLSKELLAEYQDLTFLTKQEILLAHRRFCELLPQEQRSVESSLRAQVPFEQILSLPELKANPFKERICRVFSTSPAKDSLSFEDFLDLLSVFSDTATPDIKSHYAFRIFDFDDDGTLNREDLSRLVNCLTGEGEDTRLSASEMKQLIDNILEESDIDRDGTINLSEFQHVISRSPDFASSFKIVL
Sequence of Cytochrome P450 2D6 (Homo sapiens) (P10635 whole entry, looked up): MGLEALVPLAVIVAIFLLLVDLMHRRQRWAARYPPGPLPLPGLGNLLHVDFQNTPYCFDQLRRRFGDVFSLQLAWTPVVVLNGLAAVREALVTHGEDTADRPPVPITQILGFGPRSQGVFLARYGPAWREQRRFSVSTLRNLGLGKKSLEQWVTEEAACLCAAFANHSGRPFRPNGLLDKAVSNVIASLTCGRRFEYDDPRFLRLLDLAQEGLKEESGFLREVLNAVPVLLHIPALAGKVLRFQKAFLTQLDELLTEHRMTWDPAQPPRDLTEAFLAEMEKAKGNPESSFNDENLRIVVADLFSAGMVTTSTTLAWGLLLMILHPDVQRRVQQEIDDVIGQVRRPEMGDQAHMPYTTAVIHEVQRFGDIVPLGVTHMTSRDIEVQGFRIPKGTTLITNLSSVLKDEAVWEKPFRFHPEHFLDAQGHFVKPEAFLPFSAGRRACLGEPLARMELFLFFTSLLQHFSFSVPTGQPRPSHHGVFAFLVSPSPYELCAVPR

| Compound | Potency [1] | max response [2] | outcome [3] | Potency [4] | Potency [5] | Potency [6] | Potency [7] | Potency [8] | Potency [9] | Potency [10] | Potency [11] | Potency [12] | Potency [2] | Potency [13] | outcome [2] |
| --- | --- | --- | --- | --- | --- | --- | --- | --- | --- | --- | --- | --- | --- | --- | --- |
| C=C1[C@@]23C(=O)O[C@H](C)[C@]24O[C@@]2(C(=C)[C@]5(C=CC(=O)OC5(C)C)CC[C@]32C)[C@H](O)[C@@]1(C)OC4=O | inactive | -4.55% | inactive [at 17.4 µM] | inactive | inactive | inactive | inactive |  |  |  |  |  |  |  |  |
| N#CC(O[C@@H]1O[C@H](CO)[C@@H](O)[C@H](O)[C@H]1O)c1ccccc1 (stereo partly specified) | inactive | 0.785% |  | inactive | inactive | inactive | inactive | inactive | inactive | inactive |  |  |  |  |  |
| C/C=C(/C)C1C=CC2CC(C)CC(C)C2C1/C(O)=C1\C(=O)NC(CC(C)(O)C(=O)O)C1=O (stereo unspecified) | inactive | 4.77% |  |  | inactive | inactive | inactive | inactive |  | inactive |  |  |  |  |  |
| CN1C(=O)CN=C(c2ccccc2Cl)c2cc(Cl)ccc21 |  | -0.99% |  | inactive | inactive | inactive | inactive | inactive | inactive | inactive | inactive | inactive |  |  |  |
| C=CC/C=C\C/C=C\CCCCCCCc1cc(O)cc(O)c1 | inactive | -0.409% | inactive | inactive | inactive | inactive | inactive | inactive | inactive |  |  |  |  |  |  |
| COC(=O)[C@]12CCCC(C)(C)C1CCc1cc(C(C)C)c(O)c(O)c12 (stereo partly specified) | inactive | -12.9% | inactive | inactive | inactive | inactive | inactive | inactive |  |  | 4470 nM (active) |  |  |  |  |
| CNC(=O)c1cc(C#N)cc(C)c1NC(=O)c1cc(Br)nn1-c1ncccc1Cl | inactive | -25.7% |  | inactive | inactive | inactive | inactive |  | inactive |  | inactive |  |  |  |  |
| C[C@@H]1CCC/C=C/[C@H]2C[C@@H](O)C[C@@H]2[C@@H](O)/C=C/C(=O)O1 |  |  |  | 316 nM (active) | 501 nM (active) | 1000 nM (active) | 355 nM (active) |  | inactive |  |  |  | 146 nM (active) |  |  |
| CS[C@]1(CO)C(=O)N2[C@H]3C(=CC=C[C@@H]3O)C[C@@]2(SC)C(=O)N1C |  |  |  |  | inactive | inactive | inactive |  |  | inactive |  |  |  | inactive | inactive |
